Source: PubChem
Shown are actives, neighbours in structure and some others; about 2.1% of the full set was active somewhere.
aSyn rescue: rescues yeast growth from alpha-synuclein toxicity | AID 652106 | Potency, µM (series often up to 46.1 µM), without a hit: at the top dose growth rescue (activation), actives largely listed as activators | Yeast expressing alpha-synuclein, growth rescue, BacTiter-Glo, 24 h | 0.14% of 370,000 active; also: % of control where 0% means no effect; nearly all actives have a fitted effect of over 65% in size
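Rescue of yeast growth: cells expressing toxic alpha-synuclein, induced in galactose at OD600 0.02, incubated with compound 24 h at 30 C. ATP luminescence quantified growth; inhibitors of toxicity appear as activators.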
FUS yeast rescue: rescues growth of FUS-expressing yeast; S. cerevisiae FUS-expressing, growth rescue, OD600, 24 h; Potency, µM (titrated, usually from 76.6 µM), hits mostly activators; 0.24% of 390,000 active; AID 1347120;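 also: plate controls were DMSO vehicle for no effect and reference control for full effect; nearly all actives have a fitted effect of over 55% in size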
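Galactose (2%) drives FUS expression in yeast precultured in raffinose; seeding density OD 0.005. Test compounds incubated 24hr at 30C and 99% humidity before absorbance at 600 nm was measured.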
TDP43 rescue: rescues yeast growth from TDP-43 toxicity; TDP-43 expressing yeast growth rescue, BacTiter-Glo, 24 h; Potency, µM (top dose mostly 46.1 µM), for the others: at the highest dose growth rescue (activation), usual class: activators; 1.8% of 410,000 active; AID 652104; also: % of control where 0% means no effect; nearly all actives have a fitted effect of over 50% in size
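In this qHTS, compounds that restore growth of yeast expressing TDP-43 appear as activators. Cells (OD600=0.02, galactose medium, raffinose-pregrown) are incubated with compound 24 hr at 30 deg C and growth is quantified by BacTiter-Glo.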
Abeta rescue: restores growth of yeast expressing A-beta42 peptide. 0.063% of 410,000 active. AID 1347071. Potency, µM (series often up to 46.1 µM), usual class: activators. yeast expressing A-beta42, growth rescue, OD600, 48 h; response scale: 0% DMSO, 100% iron-clioquinol control; also: nearly all actives have a fitted effect of over 55% in size
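Yeast growth medium received pinned compounds, then yeast cells expressing toxic A-beta were added; plates incubated at 30 C for 48 hr. Growth read as absorbance at 600 nm, normalized to DMSO and equimolar FeCl3 plus clioquinol controls.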
Active calls of the source: *; i = inactive; ? = inconclusive; nt = no result given. Calls follow the shape of the dose curve; as a rule, active = well fitted curve in the direction sought with a large enough effect; inconclusive = small, poorly fitted or top-dose-only effect, or another doubt; inactive = no such curve, though single readings can be large; an effect the other way counts as inactive or inconclusive. Potency is read from the fitted curve at half-maximal effect.

SMILES	aSyn rescue	FUS yeast rescue	TDP43 rescue	Abeta rescue
CC(C)[C@H]1/C(=C/C2CC2)N2C(=O)C[C@H](c3ccccc3)N=C2N1C	nt	i	nt	nt
CCc1ccc(Nc2cc(C)nc3nc(Cc4ccc(Cl)cc4)nn23)cc1	nt	i	19.3%	i
NNC(=O)C1COc2cc3ccccc3cc2O1 (stereo not drawn)	-1.2%	i	24.1%	i
COC(=O)[C@]12C[C@H](CC(=O)N3CCC(c4ccccc4)CC3)C(=O)N(Cc3ccccc3)C1=C[C@H](COCc1ccccc1)O[C@@H]2C	nt	12.6µM*	nt	nt
CC(=O)c1cccc(NC(=O)C2(C)Cc3c(-c4ccccc4)ccnc3O2)c1 (stereo not drawn)	-2.5%	i	20µM*	i
CCN1CCCCC(NC(=O)Cc2ccccc2)C1=O (stereo not drawn)	nt	i	nt	nt
COCCNC(=S)N/N=C(\C)c1ccc2cc(OC)ccc2c1	-9.2%	i	7.1%	i
COc1ccc(/C(N)=N/OC(=O)Cc2ccccc2OC)cc1	-0.6%	i	20µM*	i
Cc1ccccc1C(=O)NC1CCCCN(Cc2ccc(Cl)cc2)C1=O (stereo not drawn)	nt	i	nt	nt
COc1ccccc1C(=O)Nc1cccc(OCc2cc(=O)n3ccccc3n2)c1	nt	i	9.5%	i
CC(=O)N1CCc2c(sc3c2c(=O)n(-c2ccccc2Cl)c(=O)n3Cc2cccc(C)c2)C1	nt	?	35.5µM*	i
CC(C)CCNC(=O)c1cc(-c2cccnc2)nc2ccc(S(=O)(=O)N3CCC(C)CC3)cc12	nt	i	9.5%	i
Cc1oc(-c2ccc(Cl)cc2)nc1CS(=O)CC(=O)N1CCN(c2cccc(C(F)(F)F)c2)CC1 (stereo not drawn)	nt	i	6.7%	i
N#C/C(=C\c1c(F)cccc1Cl)C(=O)NC1CC1	0.5%	i	12.6µM*	i
CCOc1ccc(NS(=O)(=O)c2ccc(-c3cc(C)no3)s2)cc1	nt	i	10.5%	i
COc1ccc(OC)c(/C=C/C(=O)c2ccc3c(c2)OCCO3)c1	-10.7%	i	11.2µM*	i
Cc1cc(Nc2nc(Cl)c(Cl)cc2Cl)n(-c2ccccc2)n1	0.4%	nt	17.8µM*	i
COc1ccc2sc(N(Cc3cccnc3)C(=O)COc3ccccc3)nc2c1	nt	i	11.2%	i
O=C(Nc1ccon1)c1cc2c(s1)CCCCCC2	1.3%	i	12.6µM*	i
CC(Sc1nnc(NC2CC2)s1)C(=O)Nc1ccc(N2CCOCC2)cc1 (stereo not drawn)	4.8%	i	?	i
Cc1cc(C(=O)CCl)c(C)n1Cc1ccco1	-30.8%	i	10µM*	i
Cn1c(=O)c(=O)n(C)c2cc(S(=O)(=O)N3CCN(c4ccccc4Cl)CC3)ccc21	nt	i	nt	nt
O=S(=O)(c1ccc(-c2csc(=Nc3ccc(F)cc3)n2CCCCCCO)cc1)N1CCCC1	nt	?	19.8%	i
COc1ccc(CCNC(=O)c2oc3ccccc3c2C)cc1	-0.7%	i	37.7%	i
CCOCc1nnc(NC(=O)c2ccc3c(c2)OCO3)s1	-2.5%	i	4.5%	i
SMILES	aSyn rescue	FUS yeast rescue	TDP43 rescue	Abeta rescue
Cc1ccc(S(=O)Cc2ccc(C(=O)NC3CCCCCC3)o2)cc1 (stereo not drawn)	nt	i	5.9%	i
CCCCCCSc1ccc([C@H]2N[C@@](C)(C(=O)OC)[C@H]3C(=O)N(C)C(=O)[C@@H]23)cc1	?	12.6µM*	?	i
O=C(Nc1ccc(F)cc1)C1CCN(c2nc3ccccc3nc2C(F)(F)F)CC1	nt	i	13.7%	i
Cc1cccc(C)c1Nc1c(-c2ccccc2Cl)nc2cnccn12	nt	i	?	i
COc1ccc(-n2cc(-c3ccccc3)c3c(NC4CCCC4)ncnc32)cc1	nt	i	22.4µM*	i
CN1OC[C@@H]2CN(C(=O)Cc3ccccc3)[C@H](c3ccccc3Br)C[C@@H]21	0.7%	i	0.0%	i
O=C(Nc1nnc(-c2ccc(Cl)cc2)o1)c1nc2ccccc2s1	17.8µM*	i	?	i
COc1ccc2c(c1)c1c(c(=O)n(-c3ccc(C)cc3)c(=O)n1CC(=O)c1ccc(Cl)cc1)n2C	nt	i	13.8%	i
CC(C)N(C(=O)c1ccccc1-c1ccccc1)C(C)C	20µM*	i	-3.3%	i
C=Cc1ccc(Cn2c(C(=O)O)c(CNCc3ccc(F)cc3)c3ccc(C)cc32)cc1	nt	31.6µM*	9.0%	i
CCC(=O)NC(c1ccco1)c1cc(Cl)c2cccnc2c1O (stereo not drawn)	11.2µM*	i	17.3%	i
Cc1nc(Nc2ccccc2)sc1-c1ccccc1	-6.5%	nt	20µM*	i
COc1ccc(-c2cc(C#N)nc(Cl)n2)cc1	-9.3%	i	3.98µM*	i
Cn1nccc1-c1ccc(C(=O)NCc2ccc(Cl)cc2)c2occc12	5.6%	?	22.4µM*	i
CCc1nn2c(=O)cc(COC(=O)c3ccc(NC(=O)CCc4ccccc4)cc3)nc2s1	nt	i	21.3%	i
Cc1cccc(Cl)c1NC(=O)N1CCCN(c2nc3ccc(Cl)cc3s2)CC1	5.2%	i	20µM*	?
CCOC(=O)Cc1csc(NC(=O)COc2ccccc2)n1	-15.4%	i	-12.5%	i
NC(=O)[C@H]1CC2(CC(c3cccc(NC(=O)CC(c4ccccc4)c4ccccc4)c3)=NO2)CN1C(=O)CC(c1ccccc1)c1ccccc1 (stereo partly drawn)	0.1%	?	0.0%	i
O=C(Cn1c(=O)oc2cc(S(=O)(=O)N3CCCC3)ccc21)Nc1ccc(F)cc1F	nt	i	14.2%	i
COc1ccccc1CNC(=O)c1cc(-c2cc(F)ccc2OC(C)C)n[nH]1	15.3%	i	25.1µM*	i
Cc1csc2ncnc(N3CCN(C(=S)Nc4ccc(C(F)(F)F)cc4)CC3)c12	8.4%	?	12.6µM*	i
Cc1cc(Cl)cc(C)c1OCC(=O)N1CCN(c2ncccn2)CC1	0.1%	i	12.6µM*	i
COc1ccccc1CN(Cc1cc2cc(C)ccc2[nH]c1=O)Cc1nnnn1Cc1ccco1	13.9%	15.8µM*	-2.2%	i
Cc1cc(Cl)ccc1-n1c(CCC(=O)O)ccc1-c1cccs1	nt	?	22.4µM*	i
Cc1ccc(NC(=O)CN(C)C(=O)c2cccnc2Nc2cccc(C(F)(F)F)c2)cc1	-55.3%	i	20µM*	i
SMILES	aSyn rescue	FUS yeast rescue	TDP43 rescue	Abeta rescue
Nc1ccc(-c2nc3ncccc3o2)cc1	15.8µM*	i	13.0%	?
Cc1cccc(Nc2nc(-c3ccc(O)c(O)c3)cs2)n1	0.2%	i	5.2%	i
CCc1ccc(CN(C)C(=O)CCc2nc3ccccc3n(-c3ccc(OC)cc3)c2=O)cc1	20.4%	?	17.8µM*	i
CC(C)NC(=S)N/N=C/c1ccc(C(C)(C)C)cc1	-5.5%	i	0.0%	5.62µM*
Cc1nc(-c2ccccc2Cl)sc1C(=O)/C=C/N(C)C	-64.5%	i	31.6µM*	i
O=S(=O)(c1ccc(OC(F)(F)F)cc1)N1CCN(c2nc(-c3cccs3)nc3ccccc23)CC1	1.7%	nt	nt	nt
Cc1ccc(NC(=O)COCc2cc(-c3cccs3)on2)cc1Cl	nt	i	8.3%	i
COC(=O)c1sc2cccc(F)c2c1S(=O)(=O)Nc1cc(C)c(Cl)cc1OC	nt	?	?	i
Cc1cn2c(=O)cc(COC(=O)c3cccc(NC(=O)c4ccccc4C)c3)nc2s1	nt	i	16.6%	i
